Source: PubChem BioAssay
In the library only some 2.4% were active in any assay of this set; here they are far more common.
POLK inh – DNA polymerase kappa (human) inhibition. purified Pol kappa, fluorescent DNA synthesis assay, 10 min. Potency, µM (series often up to 107 µM), usual class: inhibitors. 400,000 tested, 0.53% active. AID 588579
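Fluorescent qHTS in 1536-well format: enzyme (10 nM) and compound sat 15 min at room temperature before 50 nM substrate (final) was added. Signal taken at 0 and 10 min; no-enzyme buffer wells were negative controls.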
L3MBTL1 inh – inhibitors of human L3MBTL1; AlphaScreen L3MBTL1–H3K9me1 peptide binding; Potency, µM (doses to about 57.1 µM), hits mostly inhibitors; 230,000 tested, 0.66% active; also: nearly all actives have a fitted effect of over 60% in size
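Read-out is AlphaScreen signal from streptavidin donor and nickel chelate acceptor beads (10 ug/mL final each) bridging L3MBTL1 (50 nM) and biotinylated K9-monomethylated H3(1-15) peptide (75 nM), after 30 min compound exposure at room temperature.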
POLI inh – blocks human DNA polymerase iota activity. Q9UNA4. Pol iota fluorescent replication assay, 10 min. 390,000 tested, 1% active. Potency, µM (top dose mostly 115 µM), most hits filed as inhibitors. AID 588590
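Fluorescent replication assay read twice, at 0 min and 10 min after adding 50 nM (final) substrate. Enzyme (10 nM) and compounds were first incubated 15 min at room temperature; enzyme-free buffer wells were negative controls.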
POLH inh – inhibitors of human DNA polymerase eta; Potency, µM (top dose mostly 114 µM), most hits filed as inhibitors; Q9Y253; 390,000 tested, 1.2% active; recombinant Pol eta, fluorescent DNA replication assay
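Pol eta (10 nM) was preincubated with compounds for 15 min at room temperature, after which fluorescent replication substrate (50 nM final) was added to start the reaction. Fluorescence was read kinetically at 0 and 10 min.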
Pol beta inh – blocks human DNA polymerase beta activity | Pol beta primer extension/strand displacement, fluorescence kinetic | Potency, µM (series often up to 114 µM), hits mostly inhibitors | 340,000 tested, 1.3% active
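Homogeneous kinetic assay of primer extension and strand displacement by 10 nM Pol beta, preincubated 15 min at room temperature with compound before 50 nM substrate (final) was added. Read at 0 and 10 min; four-parameter Hill fit.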
Each line names hits and unclear results; the compound was inactive in the other large screens. Calls follow the shape of the dose curve; as a rule, active = well fitted curve in the direction sought with a large enough effect; inconclusive = small, poorly fitted or top-dose-only effect, or another doubt; inactive = no such curve, though single readings can be large; an effect the other way counts as inactive or inconclusive.

O=C(O)c1ccc(N2C(=O)c3cccc4cccc(c34)C2=O)cc1	none
CCCCn1c(NC(C)=O)c(C#N)c2nc3ccccc3nc21	POLI inh inconclusive
Cc1cc(-c2nc3ncccc3o2)ccc1NC(=O)c1ccc([N+](=O)[O-])o1	POLI inh 3.5µM, POLH inh 50µM (no result: L3MBTL1 inh, Pol beta inh)
O=C(O)c1cc(S(=O)(=O)Nc2ccc3oc(=O)sc3c2)ccc1O	POLK inh inconclusive, L3MBTL1 inh inconclusive, POLI inh inconclusive, POLH inh 14.1µM, Pol beta inh 50.1µM
Cc1ccccc1N=Nc1ccc(O)c2ncccc12	L3MBTL1 inh 25µM
Cc1c(C(=O)N2CCOCC2)oc2c1-c1nn(CC(=O)NCc3ccccc3)cc1CC2	none (no result: L3MBTL1 inh)
COc1cccc(N/N=C/c2cccc(Br)c2O)c1	none
